Legend:
Assay type in all cases: functional
Plasmodium falciparum [1] = experiment: GSK_TCMDC: Inhibition of Plasmodium falciparum 3D7 in whole red blood cells, using parasite LDH activity as an index of growth. Test compounds present at 2uM
Plasmodium falciparum [2] = experiment: GSK_TCMDC: Inhibition of Plasmodium falciparum Dd2 in whole red blood cells, using parasite LDH activity as an index of growth. Test compounds present at 2uM
HepG2 = experiment: GSK_TCMDC: Percent inhibition of human HepG2 cell line. Test compounds present at 10uM.

SMILES	Inhibition (Plasmodium falciparum [1])	Inhibition (Plasmodium falciparum [2])	Inhibition (HepG2)
O=C(NC1CCC(N2CCC(O)(c3ccc(F)cc3)CC2)CC1)c1cc2ccccc2[nH]1 (stereo unspecified)	94%	8%	9%
CS(=O)(=O)N1CC2(CCN(CCC(NC(=S)Nc3ccccc3)c3ccc(Cl)c(Cl)c3)CC2)c2ccccc21 (stereo unspecified)	98%	80%	24%
CCN(CC)CCNc1nc(C=Cc2ccc(Cl)cc2)nc2cc3ccccc3cc12	100%	99%	83%
CC(C)C(C(=O)Nc1ccc(S(=O)(=O)N(C)C)cc1)c1ccc(Cl)cc1 (stereo unspecified)	100%	98%	27%
O=C(NC1CC1)c1cnc(N2CCN(Cc3ccc(Cl)cc3)CC2)c(Cl)c1.O=C(O)C(F)(F)F	93%	91%	39%
O=C(Nc1ccc(C(F)(F)F)cc1)NC1CCN(c2ccnc3ccccc23)C1.O=C(O)C(F)(F)F (stereo unspecified)	100%	89%	13%
CCOc1c(CNCCCNc2nc3ccccc3[nH]2)cc(I)cc1OC.Cl	100%	4%	42%
CC(C)Nc1nc(NCCc2c[nH]cn2)nc(Nc2ccc(Oc3ccccc3)cc2)n1	95%	9%	0%
O=c1cc(NCCCNC2CCCc3c2ccc2ccccc32)[nH]c2ccccc12 (stereo unspecified)	94%	30%	0%
CC(C)CCCC(C)(C)NC[C@@H](O)[C@H](Cc1ccccc1)NC(=O)c1cc(NC(C)C)cc(N2CCCCS2(=O)=O)c1F.O=CO	98%	99%	11%
COc1ccc2ncc(F)c(CCN3CCC(CNC(=O)C(=O)c4c[nH]c5ccccc45)CC3)c2n1	100%	99%	48%
O=C(NC1CCN(Cc2ccc(F)cc2)CC1)c1ccc(-c2cccc(C(F)(F)F)c2)s1.O=C(O)C(F)(F)F	83%	11%	88%
Cn1nc(-c2ccc(NC(=O)Nc3ccc4ccccc4c3)c(F)c2)c2cnc(NCCN3CCOCC3)nc21.O=C(O)C(F)(F)F	93%	3%	62%
O=C(Nc1cccc(C(F)(F)F)c1)Nc1ccc(Cl)c(C(F)(F)F)c1	99%	99%	0%
Cc1ccc(C)c(CC(=O)N2CCC(n3c(C)nc4ccc(F)cc43)CC2)c1	100%	99%	0%
Cc1cc(N[C@@H](Cc2ccccc2)C(=O)NCc2cccc(F)c2)nc(Nc2ccccc2)n1.O=C(O)C(F)(F)F	100%	92%	20%
Cc1nn(-c2ccc(Cl)cc2)c2[nH]c(CN3CCN(c4cccc(Cl)c4)CC3)cc(=O)c12	98%	98%	0%
O=C(Nc1cccc(N2CCC(NCc3cccnc3)CC2)c1)c1cccc(C(F)(F)F)c1	98%	2%	26%
CNC(=O)C1Cc2c([nH]c3c(C)cccc23)C2(N1)C(=O)Nc1ccc(OC(F)(F)F)cc12 (stereo unspecified)	100%	50%	0%
COc1ccc(S(=O)(=O)Nc2cc(Br)cc3c2OCCC3)cc1N1CCN(C(=O)C(Cl)(Cl)Cl)CC1	90%	51%	4%
CCNc1cc(C(=O)N[C@@H](Cc2ccccc2)[C@H](O)CNC(C)(C)CSCC(C)C)cc(N2CCCC2=O)c1	100%	97%	0%

SMILES	Inhibition (Plasmodium falciparum [1])	Inhibition (Plasmodium falciparum [2])	Inhibition (HepG2)
CC(=O)Nc1ccc(S(=O)(=O)Nc2c(C)cc(Cc3cnc(N)nc3N)cc2C)cc1	94%	0%	6%
COc1ccccc1CNC(=O)CCn1c(=O)[nH]c2ccsc2c1=O	85%	75%	0%
c1ccc(-c2cc(NCCCn3ccnc3)nc(-c3cccnc3)n2)cc1	84%	6%	15%
Cc1cccc2nc(-c3ccc(-c4ccc(CN5CCCC(O)C5)cc4)cc3)[nH]c12.O=C(O)C(F)(F)F (stereo unspecified)	100%	54%	41%
CCOc1ccc(C2CCN(CCCCNC(=O)c3ccc(NC(=O)c4ccc(Cl)cc4)cc3)CC2)c(CC)c1	100%	64%	44%
Fc1ccc(Nc2nnc(CNC3CCN(Cc4ccc(Cl)c(Cl)c4)CC3)[nH]2)cc1	100%	36%	18%
Cc1ccc2nc(C)cc(Nc3ccccc3O)c2c1.Cl	96%	6%	0%
CCCN1CCN(c2cc(NCC)c3c4c(onc24)-c2ccccc2C3=O)CC1	96%	11%	4%
Nc1nc(N)c2c(ccc3[nH]ccc32)n1	88%	0%	58%
CCN(CC)Cc1cc(Nc2c3ccc(Cl)cc3nc3cccc(OC)c23)ccc1O.Cl	100%	98%	8%
O=C(Nc1cc(C(F)(F)F)cc(C(F)(F)F)c1)c1cc(C(F)(F)F)cc(C(F)(F)F)c1	100%	86%	21%
CC(C)c1ccc(NC(=O)c2cccc(CN3CCCN(Cc4cccc(O)c4)CC3)c2)cc1.O=C(O)C(F)(F)F	97%	33%	25%
Cc1cc(N(C)C)nc(Nc2ccc(NC(=O)c3c(F)cccc3F)cc2)n1	94%	45%	50%
O=C1C(=Cc2cc(Cc3ccccc3)ccc2O)SC(=S)N1Cc1ccccc1	98%	53%	16%
CCn1c(Sc2ccc(C#N)c([N+](=O)[O-])c2)nnc1-c1ccc(OC)cc1	98%	94%	0%
COc1ccc2nccc(N3CCCN(CCNCc4ccc5c(n4)NC(=O)CS5)CC3)c2n1.Cl	100%	10%	8%
CCN(CC)CCOc1ccc(N(Cc2ccc(C(C)(C)C)cc2)C(=O)c2ccc(Cc3ccccc3)cc2)cc1OC.Cl	99%	73%	5%
O=C(O)C(F)(F)F.c1ccc(CN2CCC(NCc3ccccc3-c3cccc(CNCc4ccc5c(c4)OCO5)c3)CC2)cc1	100%	69%	37%
CCOc1ccc2c(=NN=Cc3cc(OC)c(OC)c(OC)c3)cc(C)[nH]c2c1	100%	99%	18%
O=C(NC1CC1)c1ccc(N2CCOc3ccc(Cl)cc32)s1	94%	73%	8%
CN(C)CCCOC(=O)c1cc2cc(-c3ccccc3)ccc2n1S(=O)(=O)Cc1ccccc1.Cl	100%	70%	13%

SMILES	Inhibition (Plasmodium falciparum [1])	Inhibition (Plasmodium falciparum [2])	Inhibition (HepG2)
COc1nc2c(CCN3CC[C@H](NCc4cc(C#N)c5c(c4)OCCO5)[C@H](O)C3)ccnc2cc1F	95%	41%	18%
CN(Cc1cccc(O)c1)C1CCCN(c2cc(NC(=O)c3ccc(F)cc3)ccn2)C1.O=C(O)C(F)(F)F (stereo unspecified)	91%	12%	8%
CNc1nc(Nc2ccccc2C)nc2ccccc12.Cl	100%	81%	17%
CCCNCc1ccc(-c2ccc(CN(CCOC)C(=O)c3cnc(C)cn3)cc2)nc1.O=C(O)C(F)(F)F	81%	14%	0%
CCN1CCN(CCNc2c3ccccc3nc3ccccc23)CC1.Cl	93%	8%	45%
O=C(NCC1CCC(C(=O)NCCN2CCCCC2)CC1)c1ccc(O)c(-c2ccc(Cl)c(Cl)c2)c1 (stereo unspecified)	91%	22%	0%
Cc1ccc(NC(=S)N2CCCN(CCCCCNC(=O)/C=C/c3ccc(Cl)c(Cl)c3)CC2)cc1Cl	93%	5%	14%
COc1ccccc1C1CN(CCNC(=O)c2nc(C)c[nH]2)Cc2ccccc2O1 (stereo unspecified)	90%	86%	4%
COc1ccc(C2C(C(=O)Nc3cc(OC)c(OC)c(OC)c3)c3cc(OC)c(OC)cc3C(=O)N2C)cc1 (stereo unspecified)	98%	100%	9%
Cl.N=C(N)c1cccc(OCCCOc2cccc(NC(=O)Nc3ccc([N+](=O)[O-])cc3)c2)c1	98%	22%	16%
O=C(Nc1ccccc1F)NC1CCN(c2ccnc(Nc3ccc(F)cc3)n2)CC1	99%	63%	13%
N#Cc1ccc(-c2ccc(C(=O)NCCCCN3CCC(c4ccc5c(c4OCC(N)=O)CCCC5)CC3)nc2)cc1	100%	97%	21%
Cc1ccc2cc(NCCCCCCCCON3C(N)=NC(N)=NC34CCCCC4)ccc2n1	92%	80%	15%
N=C(N)NC(=O)Nc1cc(Cl)c(Cl)c(C(F)(F)F)c1	100%	99%	6%
Clc1ncccc1-c1nc(NCCC(c2ccccc2)c2ccccc2)no1	94%	82%	12%
CC(C)(Oc1c(C2CCN(CCCCNC(=O)c3ccc(-c4ccc(C#N)cc4)cc3)CC2)ccc2c1CCCC2)C(N)=O	100%	82%	34%
Cc1cc(CN2CC[C@H](NC(=O)c3ccc(Cl)c(Cl)c3)C2)ccc1OCCN1CCCC1.O=C(O)C(F)(F)F	100%	92%	56%
CCN(CC)S(=O)(=O)c1ccc(Cl)c(C(=O)Nc2ccc3nc(C)sc3c2)c1	96%	94%	9%
O=C(O)C(F)(F)F.Oc1ccc(CCNc2nc(NCc3ccccc3Oc3ccc(C(F)(F)F)cc3)nc(N3CCNCC3)n2)cc1	86%	2%	26%
CC(=O)c1sc(NC(=O)Nc2ccc(C)cc2C)nc1C	96%	68%	5%
